The campaign covered roughly 2,400 compounds. About 40 (2%) were called active. Not shown: some 1% with an inconclusive outcome. The sample holds actives, similar compounds and a random draw of the others, so the mix is not that of the screen.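 Rule for the calls: active = inhibition at or above 60%; inconclusive = inhibition from 0% up to below 60%; inactive = no inhibition observed.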
Assay: qHTS Assay for Small Molecule Inhibitors of Mitochondrial Division or Activators of Mitochondrial Fusion: Hit Validation in Malachite Green Assay;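 for inhibition: plate controls were DMSO wells with GTPase for no effect and protein-free buffer wells for full effect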
Settings: purified GTPase, malachite green phosphate release, A650; hits give high values
From the text: The budding yeast S. cerevisiae is a powerful system to study mitochondrial fusion. Unlike other organisms, yeast cells without functional mitochondrial DNA (mtDNA) can be propagated and studied as long as they maintain a mitochondrial compartment and are provided with a fermentable carbon source. When mitochondrial fusion is blocked in yeast, mitochondrial tubules rapidly fragment and division continues unopposed. Under conditions where fusion is compromised in mammalian cells, nearly identical changes in mitochondrial structure have been observed. Thus, these findings indicate that steady state mitochondrial structure in cells is a characteristic and specific indicator of fusion activity. Mounting evidence has pointed to a connection between mitochondrial dynamics and apoptosis in mammalian cells. These studies indicate that in mammalian cells mitochondrial dynamics are more integrated into cellular processes than in yeast cells and have evolved not only to distribute the organelle but also to aid in the regulation of cellular homeostasis. Mitochondrial fusion proteins attenuate apoptosis by inhibiting the release of cytochrome c from mitochondria, in part by controlling cristae structures. Thus, small molecules that inhibit mitochondrial fusion may promote apoptosis and potentially act as novel chemotherapeutics and stimulation of apoptosis has become an attractive target of anti-cancer therapies. To identify inhibitors of mitochondrial division, we exploit the growth phenotypes of mitochondrial fusion-defective mutants. The temperature sensitive fusion alleles, such as fzo1-1 and mgm1-5, cause mitochondrial membranes to fragment in cells under non-permissive conditions and cells lose mtDNA, and are unable to grow in the presence of non-fermentable carbon source glycerol. Inhibiting mitochondrial division rescues growth. The hits were tested by the assay provider in a malachite green assay. NIH Chemical Genomics Center [NCGC] NIH Molecular Libraries Probe Production Centers Network [MLPCN] MLPCN Grant: MH081279 Assay Submitter (PI): Jodi M. Nunnari
Malachite Green Reagent Malachite Green carbinol base- Aldrich 229105 Ammonium molybdate - Sigma A7302 For 100 mL Malachite Green reagent in 1N HCl 16 mL conc. HCL + 32 mL H20 = 48 mL 4N HCl 34 mg malachite green base into 40 mL 1N HCl (10 mL 4N HCl + 30 mL H20) 1 g ammonium molybdate in 15 mL 4N HCl Mix Solutions together. Bring up to […] with H2O. Filter using a 0.2 um tissue culture filter unit (has plastic bottle attached) store at 4 masculine C. (Avoid Glassware/Plastics washed in detergent. Mix solutions in 50 mL conical vials.) For 20 uL reaction volume 1.0 uL Test Drug or DMSO: Added first to each well […]: 25 mM Hepes/Pipes pH 7.0 (H/P) 2.0 uL: 50 mM MgCl2 (final 5mM) 2.32 uL: 1 M NaCl (with contributing protein salt, Final = 150mM) 13.4 uL per reaction. Can be mixed in larger volume (Mini Master Mix) 1.6 uL: Protein 7.5 uM or Protein Freezing Buffer. (Final = 0.6uM) After Protein Added to mini Master Mix, 15ul Total Master Mix added to each well with drug. 4 uL: 500 uM GTP (Final = 100uM), Dilute with 25 mM H/P, store on ice. 20 uL Total Volume Make Master Mix: (Calculate desired reactions and add a few for multi-channel pipetting volume). Multiply the number of desired reactions by 13.4 uL for total Mini Master volume. Multiply the number of desired reactions by 1.6 uL for total Protein volume. Mix, and keep on ice until added to wells. Add 15 uL of Master Mix to each reaction well, incubate with drug for 10 min. For Positive (No Drug) controls add 15 uL Master Mix to wells with only 1 uL DMSO. Make PFB (Protein Freezing Buffer) (no Protein) Master Mix. Multiply the number of desired reactions by 13.4 uL for total Mini Master volume. Multiply the number of desired reactions by 1.6 uL for total PFB volume. Mix, and keep on ice until added to wells Add 10 uL of PFBMaster Mix to each Phosphate Standards well, and 15 uL to each negative control well with DMSO. […]

SMILES	inhibition
O=c1c2ccccc2sn1-c1cc(S(=O)(=O)N2CCOCC2)ccc1N1CCCC1	103% (active)
N#Cc1ccc(-c2ccccc2)nc1SCC(=O)c1cc2ccccc2oc1=O	inactive
c1ccc(-c2nnc3sc(-c4csc5c4CCCC5)nn23)cc1	99.9% (active)
CC(C)(C)c1ccc(/C=C/C(=O)Nc2ncccn2)cc1	inactive
Cn1c2ccccc2c2c(C(=O)N3CCN(c4ccccc4)CC3)cn(C3CCCC3)c(=O)c21	inactive
CC1=C(C(=O)OCc2ccccc2)C(/C=C/c2ccccc2)NC(=S)N1 (centres undefined)	inactive
CCNC(=O)C(=O)N/N=C/c1cc([N+](=O)[O-])ccc1O	78.8% (active)
O=C(/C=C/c1ccco1)Nc1ccc2nn(-c3ccccc3)nc2c1	inactive
CCCCCCSc1ccc([C@@H]2[C@@H]3C(=O)N(C)C(=O)[C@@H]3[C@]3(C(=O)OC)CCCCN23)cc1OC	inactive
COc1ccc(C2=NOC(Cn3nc(C(=O)NCc4ccco4)cc3-c3ccccc3)C2)cc1 (centres undefined)	inactive
Cc1sc(NC(=O)c2ccco2)nc1-c1ccccc1	inactive
COc1ccc(/C=C/C(=O)N2CCCc3ccccc32)c(OC)c1	inactive
CCCc1nnc(NC(=O)CCC(=O)O)s1	inactive
CCOC(=O)c1c(CN2CCN(c3ccccc3)CC2)oc2ccc(O)cc12	inactive
CCC(C)N1C(=O)S/C(=C/c2ccc(N3CCOCC3)cc2C)C1=O (centres undefined)	inactive
O=C(CN1CCN(c2ccccn2)CC1)Nc1ccccc1	inactive
Cc1ccc(C(=O)c2c(NC(=O)c3ccccc3C)sc(C)c2C)cc1	inactive
COC(=O)c1sc2nc(C)nc(SCC(=O)C(C)(C)C)c2c1C	inactive
O=C(c1cc(COc2cccc3cnccc23)on1)N1CCC(c2ccccc2Cl)C1 (centres undefined)	inactive
Cc1nc(CS(=O)(=O)c2ccc(Cl)cc2)cc(Sc2ccccc2Cl)n1	inactive
COc1cc(OC)cc(-c2c(-c3cccs3)c3cc(-c4ccn[nH]4)ccc3n2C)c1	inactive
CCOC(=O)N=Nc1c(O)n(Cc2ccccc2)c2ccccc12	inactive
Cc1cc2nc3s/c(=C/c4ccc(-c5ccccc5C(=O)O)o4)c(=O)n3c2cc1C	66.8% (active)

SMILES	inhibition
CC(=O)Nc1ccc(O)c(-c2nc3ccccc3s2)c1	inactive
Cc1cc(SCC(=O)c2ccc(Cl)cc2)nc(=O)[nH]1	96.8% (active)
C=C(C)Cn1c(N2CC(C)CC(C)C2)nc2c1c(=O)[nH]c(=O)n2C (centres undefined)	inactive
Cc1cc(=O)oc2c(C(=O)/C=C\c3cccs3)c(O)ccc12	inactive
CN(C(=O)C(Cl)Cl)c1ccc(OC(=O)c2ccco2)cc1	inactive
O=C(NCC1(c2ccccc2)CCCC1)c1ccccc1Br	inactive
CCc1ccccc1NC(=O)/C(C#N)=C/c1ccc(Sc2ccccc2)o1	inactive
CCCCc1cc(=O)oc2cc(OS(C)(=O)=O)ccc12	inactive
CCOc1ccc(CN(C(=O)c2cc3ccccc3oc2=O)C2CC2)cc1	inactive
O=C(Nc1ccc(Cl)c(-c2nc3ccccc3[nH]2)c1)c1ccc2c(c1)OCO2	inactive
CS/C(=N\S(=O)(=O)c1cccs1)Nc1ccc(Br)cc1F	inactive
O=C(COc1ccc(F)cc1Br)Nc1ccccc1N1CCOCC1	inactive
COc1ccc(/C(N)=N/OC(=O)C2CCC(=O)N2S(=O)(=O)c2ccc(C)cc2)cc1 (centres undefined)	inactive
CNC(=O)c1ccsc1NC(=O)c1ccccc1	inactive
Cc1occc1C(=O)NC1CCCCCCC1	inactive
COCCCNc1nc2ccccc2nc1NS(=O)(=O)c1cccc(Cl)c1	inactive
COc1cc2c(c(OC)c1OC)-c1c(cc3c(c1O)OCO3)C[C@@H](C)[C@@H](C)C2	inactive
O=C(Nc1ccccc1O)c1c(O)c2c([nH]c1=O)CCCC2	inactive
O=C(Nc1nc(-c2ccncc2)cs1)C1c2ccccc2Oc2ccccc21	inactive
CC1CCc2[nH]c3ccc(C(=O)N4CCCC(C(F)(F)F)C4)cc3c2C1 (centres undefined)	inactive
Fc1cccc(CNc2ncnc3ccc(-c4ccc5c(c4)OCO5)cc23)c1	inactive
S=C(Nc1ccc(Oc2ccccc2)cc1)NC1CCCCC1	inactive
CCOC(=O)c1c(NC(=O)COC(=O)Cn2cnc3ccccc32)sc2c1CCC(C)C2 (centres undefined)	inactive

SMILES	inhibition
CCN(CC(=O)Nc1cc(S(=O)(=O)N2CCCCC2)ccc1Cl)Cc1ccccc1	inactive
CCOc1ccc(C(=O)Nc2c(C(N)=O)oc3ccccc23)cc1	inactive
O=C(Nc1nnc(-c2ccco2)o1)c1ccc2ccccc2c1	60.5% (active)
C=CCc1cc2c(oc(=O)c3ccccc32)c(C)c1O	inactive
CC(Oc1cccc(Cl)c1)C(=O)Nc1nc(-c2ccccn2)cs1 (centres undefined)	68.3% (active)
O=C(Nc1ccc(N2CCOCC2)c(S(=O)(=O)Nc2ccccc2Cl)c1)c1ccccc1	inactive
O=C(NCc1ccc2c(c1)OCO2)c1ccc(-c2ccc(Cl)cc2)o1	inactive
CCCCNC(=O)N1CCN(C(c2ccccc2)c2ccccc2)CC1	inactive
C=CCSc1nc(N)c(C#N)c(-c2ccc(C)cc2)c1C#N	inactive
CCOC(=O)c1cccc(-c2c(-c3ccccc3)ncc3cc(OC)c(OC)cc23)c1	inactive
O=c1[nH]c(C2CC2)nc2sc3c(c12)CCCC3	inactive
CCOC(=O)c1ccc(NC(=S)N2CCSC2c2ccc(Cl)cc2)cc1 (centres undefined)	inactive
CCCc1cc(C(N)=O)c(NC(=O)c2ccoc2C)s1	101% (active)
CCC1CCc2c(sc(NC(=O)c3ccoc3C)c2C(N)=O)C1 (centres undefined)	inactive
COc1ccc(S(=O)(=O)N(C(=O)c2ccncc2)c2ccc3oc4c(c3c2)CCCC4)cc1	inactive
C/C(=N\NC(=O)COc1ccccc1-c1ccccc1)c1ccccn1	71.6% (active)
Cc1ccc(N=C2NC(=O)/C(=C\c3ccsc3)S2)c(C)c1	inactive
Cc1ccc2c(nc3s/c(=C\c4ccc(-c5ccccc5C(=O)O)o4)c(=O)n32)c1C	86.5% (active)
O=C(Nc1cccc(-c2nnc(-c3ccccc3)o2)c1)c1ccc(Br)o1	inactive
CC(C)COc1ccc(S(=O)(=O)NNC(=O)c2cc3ccccc3o2)cc1	inactive
Cc1cc(C)nc(NC(=O)/C=C/c2ccccc2Cl)c1	inactive
Cc1c(/C=N\NC(=O)C2COc3ccc(C(C)(C)C)cc3O2)c2ccccc2n1C (centres undefined)	inactive
Cc1cc2c(cc1C)CSC(c1ccccc1O)SC2	inactive

— PubChem BioAssay AID602289 (National Center for Advancing Translational Sciences (NCATS), 2012)
